# A selection: hits, their analogues and other compounds. The true share with any hit is near 3.6%.
# TROY NFkB inh: inhibitors of TROY-driven NF-kB signaling, primary screen, Q293 LMP1-TROYcd cells, NF-kB luciferase, uHTS; hit rate 0.98% among 360,000; Q293 LMP1-TROYcd NF-kB luciferase reporter, 4 h; inhibition, % at 10 µM;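 active = compounds whose plate-normalised and pattern-corrected inhibition of the luciferase reporter signal at the single screening dose is 50% or more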
# HSF1 inh: HSF1 inhibitors in luciferase reporter cells, primary screen, cell-based, NIH3T3, luminescence; activity change, negative = inhibition, % at 7.5 µM (by protocol); NIH3T3-HGL HSE-luciferase, MG132-induced, luminescence 8 h; active compounds read low; hit rate 0.77% among 300,000;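 active = more than half of replicate wells show activity change below -50%, luminescence cut by over half; inconclusive = some wells, but at most half, below -50%; inactive = no replicate well below -50%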;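 note: luciferase reports HSF-1 transcriptional activity via heat shock element; 0% = median of DMSO wells and -100% = zero luminescence signal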
# HSF-1 act: HSF-1 activators, primary screen, NIH3T3-HGL cells, MG132 stress, luminescence, single point; AID 504408, 2011; NIH3T3-HGL HSF-1 luciferase reporter, 8 h; 100% = twice DMSO control signal; hit rate 1.7% among 300,000; activation, % at 9 µM;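 active = mean replicate activation of at least 50% with a set share of replicates each reaching 50%; inconclusive = only one of those two conditions met; inactive = mean below 50% and too few replicates reaching it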;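 note: 0% = median of the neutral control wells and 100% = twice that signal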
# LGR2 inh: inhibitors of bursicon-induced LGR2 CRE-luciferase signal, primary screen, cell-based, HEK293, CRE-luciferase reporter, bursicon stimulation. bursicon-stimulated, 4 h. inhibition, % at 9.99 µM. hit rate 0.35% among 380,000. AID 720647, 2013;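 active = drop in luminescence signal, shown as inhibition above about 50% in the replicate tests, limit read from the data, passing the limit was not always enough; inconclusive = probably only some replicates passing the limit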;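 note: agonist challenge used bursicon conditioned medium at about half maximal strength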
# TWEAK Fn14 block: inhibitors of TWEAK-Fn14 signaling, primary screen, luciferase reporter cells, uHTS; TWEAK-stimulated Fn14 reporter cells, luciferase luminescence, 8 h; inhibition, % at 10 µM; hit rate 2% among 360,000; AID 1159606, 2016; in the data active = inhibition above about 50%
# LMP1 NFkB inh: EBV LMP1-driven NF-kappaB luciferase reporter inhibitors, primary screen, cell-based, luminescence, single point. hit rate 0.69% among 350,000. LMP1-induced NF-kappaB luciferase reporter cells. AID 504558, 2011. inhibition, % at 12.5 µM; in the data active = inhibition above about 41%; inconclusive = no clear call, values can overlap the other calls;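 note: 0% = neutral control wells and 100% = reference inhibitor control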
# Starred values were filed as active, the others as inactive; ? = inconclusive; / = no result shown.
SMILES,TROY NFkB inh,HSF1 inh,HSF-1 act,LGR2 inh,TWEAK Fn14 block,LMP1 NFkB inh
COc1ccc(C(=O)N2CCNC(=O)C2CC(=O)Nc2ccc(C)cc2)cc1 (stereo unspecified),-6,0,-16,15,55*,-3
C[C@H]1CN([C@@H](C)CO)C(=O)c2cccc(NC(=O)c3ccc(-c4nccs4)cc3)c2O[C@@H]1CN(C)S(=O)(=O)c1cn(C)cn1,/,/,/,1,/,/
Oc1ccc(-c2cn3c(n2)SCC3)cc1,-12,-4,-2,/,-2,-1
Cc1cc(OCC(O)CNC(C)c2ccccc2)ccc1C(C)C (stereo unspecified),-19,5,20,66*,0,-9
Clc1cccc(Cc2c(-c3cccc(Cl)c3)nc3c4ccccc4ccn23)c1,-69,/,/,9,5,/
Cc1ccc(NC(=S)NCc2cccs2)cc1,-37,-2,11,/,-3,87*
N#Cc1cnn(CC2CCCCC2)c1N,/,-9,19,/,61*,-2
Fc1ccc(Cn2ccc(-c3cnc(-c4ccccc4)s3)n2)cc1,-10,39,62*,/,40,-1
O=C(c1ccc2c(=O)n(CCc3ccccc3)c(=O)[nH]c2c1)N1CCN(c2ccc(F)cc2)CC1,58*,15,17,0,74*,21
Cc1noc(C)c1NC(=O)Nc1ccc2c(c1)C(=O)N([C@H](C)CO)C[C@H](C)[C@H](CN(C)C(=O)Nc1c(C)noc1C)OCCCC[C@H](C)O2,/,/,/,-2,/,/
COc1ccc(NC(=S)Nc2ccc(F)cc2)c(OC)c1,-17,-52*,-61,/,-14,-12
O=C(Nc1ccc(NC(=O)c2cccs2)c(Cl)c1)c1cccs1,-26,30,69*,-33,-24,-15
COCC(=O)Nc1ccc2c(c1)C(=O)N(C)[C@H]1CC[C@@H](CC(=O)OC)O[C@@H]1CO2,/,/,/,-9,/,/
Cc1cc(Nc2ccccc2)nn1C(=O)c1ccc(Br)cc1,/,2,1,/,53*,0
NC(=S)n1[nH]c(-c2ccc([N+](=O)[O-])cc2)c(N=Nc2ccc(Cl)cc2)c1=O,53*,/,/,/,54*,32
O=C(Nc1ccc2c(c1)OCCO2)c1cccc(Cl)c1,-26,30,23,-44,-17,-11
CCOC(=O)c1c(CSC(=N)N)n(C)c2cc(Br)c(OC(C)=O)cc12,19,-13,4,-92,-6,-46
C[C@@H]1CN([C@@H](C)CO)C(=O)c2cccc(NC(=O)Nc3ccc4c(c3)OCO4)c2O[C@H]1CN(C)Cc1ccc2c(c1)OCO2,/,/,/,11,/,/
O=C(O)C1CCCCC1C(=O)N1CC=C(c2ccccc2)CC1 (stereo unspecified),68*,-40,-48,30,80*,12
COc1ccc(NC(=O)c2ccc(-c3ccc(-c4noc(C)n4)cc3C)cc2)cc1N1CCN(C)CC1,0,/,/,104*,-24,-19
COc1cccc(CNC(=O)C[C@@H]2C=C[C@H](NS(=O)(=O)c3ccccc3OC)[C@H](CO)O2)c1,/,/,/,3,/,/
CC(=O)c1cccc(NC(=O)/C=C/c2ccc([N+](=O)[O-])s2)c1,31,7,4,15,84*,-90
CO[C@H]1CN(C)C(=O)c2cc(NC(=O)c3cccc(Oc4ccccc4)c3)ccc2OC[C@H](C)NC[C@@H]1C,/,/,/,0,/,/
O=c1c2c(nc3c(-c4ccc(Cl)cc4)c[nH]n13)CCCC2,32,-28,-41,/,-60,53*
O=C(C[C@@H]1C=C[C@H](NC(=O)Nc2cccc(F)c2)[C@@H](CO)O1)NCC1CC1,/,/,/,11,/,/
SMILES,TROY NFkB inh,HSF1 inh,HSF-1 act,LGR2 inh,TWEAK Fn14 block,LMP1 NFkB inh
O=C(C1CCCC1)N1CC[C@@H]2[C@H](CO)Nc3ccc(C#Cc4ccc(F)cc4)cc3[C@@H]21,/,/,/,1,/,/
COc1ccc2c3c([nH]c2c1)[C@@H](CO)N(C(=O)c1cnccn1)CC31CCN(C(=O)c2cnccn2)CC1,/,/,/,9,/,/
Oc1ccccc1-c1nnc(-c2ccc(C(F)(F)F)cc2)o1,-15,-63*,-71,/,-12,-6
Cc1ccc2[nH]nc(C(=O)N3CCCC(C(=O)c4ccc(Cl)cc4)C3)c2c1 (stereo unspecified),48,-6,1,2,59*,0
OC1(c2cccc(C(F)(F)F)c2)CCN(c2ncnc3c2[nH]c2ccccc23)CC1,53*,-2,10,/,58*,26
CC1CCc2nc(NC(=O)Cc3cccs3)sc2C1 (stereo unspecified),-46,9,35,/,-23,-26
CN(c1ccccc1)c1ccc(/C=C(\CCC(=O)O)c2nc3ccccc3s2)cc1[N+](=O)[O-],42,16,57*,7,46,7
COc1ccc(CN(C)C[C@@H]2Oc3c(NS(=O)(=O)c4ccc(F)cc4)cccc3C(=O)N([C@@H](C)CO)C[C@H]2C)cc1,/,/,/,6,/,/
COc1ccccc1C(=O)NCCCNC(=O)c1ccccn1,-3,31,79*,-11,8,3
CC(CCc1ccco1)NC(=O)c1cccc2c1C(=O)N(C1CCCCC1)C2 (stereo unspecified),17,-6,-4,1,9,-2
Nc1nc2ccccc2n1/N=C/c1cccnc1,-8,0,1,/,5,2
COCCCN1CCN(C2Cc3ccccc3Sc3ccc(Cl)cc32)CC1 (stereo unspecified),13,-1,17,-5,5,0
CC(Cc1cccs1)NC(=O)Nc1ccc(Cl)cc1 (stereo unspecified),-25,30,62*,-11,-24,-38
O=c1c(=NNc2ccccc2Cl)c(=O)c2ccccc12,67*,/,/,16,98*,24
CSc1cccc(NC(=O)/C=C/c2ccccc2)c1,-53,27,74*,/,-14,-13
O=C(COC(=O)c1ccc(Cl)c(S(=O)(=O)N2CCCCCC2)c1)Nc1ccccc1,58*,2,2,/,23,-15
COc1ccc(C(C#N)N2N=C(C)CC2c2ccccc2)cc1 (stereo unspecified),-7,-2,-8,12,0,2
CCc1nc(SCC(=O)Nc2ccc(F)cc2F)c2c(=O)n(C)c(=O)n(C)c2n1,-6,1,6,0,-1,14
COc1ccc2oc(=O)c(C(=O)N3CCN(C(=O)c4ccccc4)CC3)cc2c1,21,-2,7,11,16,-2
CC(=O)N(Cc1ccc(F)cc1)C1=C(NCCc2ccccc2)C(=O)c2ccccc2C1=O,66*,9,33,/,82*,76*
C[C@@H]1CN([C@@H](C)CO)S(=O)(=O)c2ccc(-c3ccncc3)cc2O[C@H]1CN(C)Cc1ccc(Oc2ccccc2)cc1,/,/,/,4,/,/
CCCC(=O)Nc1ccc(Oc2ccc(NC(=O)CCC)cc2)cc1,5,-3,-15,/,-21,3
